Several values for one entry are separate records, joined by “and”; a condition that tells them apart may be missing. Identical values can stand only once. Inconclusive results are not listed. More than one record can exist for a structure, and the calls need not agree. Activity calls are given as the source filed them. Rule for the calls: active = hit-call score of the fitted dose curve at least 0.9, where 1 is the maximum; inconclusive = response in the unintended direction; inactive = score below 0.9.

The results in this text go back to PubChem BioAssay (EPA / NIEHS).

Chain of chimpanzee Androgen Receptor (AR), AR (gene 747460) (O97775 whole entry, looked up): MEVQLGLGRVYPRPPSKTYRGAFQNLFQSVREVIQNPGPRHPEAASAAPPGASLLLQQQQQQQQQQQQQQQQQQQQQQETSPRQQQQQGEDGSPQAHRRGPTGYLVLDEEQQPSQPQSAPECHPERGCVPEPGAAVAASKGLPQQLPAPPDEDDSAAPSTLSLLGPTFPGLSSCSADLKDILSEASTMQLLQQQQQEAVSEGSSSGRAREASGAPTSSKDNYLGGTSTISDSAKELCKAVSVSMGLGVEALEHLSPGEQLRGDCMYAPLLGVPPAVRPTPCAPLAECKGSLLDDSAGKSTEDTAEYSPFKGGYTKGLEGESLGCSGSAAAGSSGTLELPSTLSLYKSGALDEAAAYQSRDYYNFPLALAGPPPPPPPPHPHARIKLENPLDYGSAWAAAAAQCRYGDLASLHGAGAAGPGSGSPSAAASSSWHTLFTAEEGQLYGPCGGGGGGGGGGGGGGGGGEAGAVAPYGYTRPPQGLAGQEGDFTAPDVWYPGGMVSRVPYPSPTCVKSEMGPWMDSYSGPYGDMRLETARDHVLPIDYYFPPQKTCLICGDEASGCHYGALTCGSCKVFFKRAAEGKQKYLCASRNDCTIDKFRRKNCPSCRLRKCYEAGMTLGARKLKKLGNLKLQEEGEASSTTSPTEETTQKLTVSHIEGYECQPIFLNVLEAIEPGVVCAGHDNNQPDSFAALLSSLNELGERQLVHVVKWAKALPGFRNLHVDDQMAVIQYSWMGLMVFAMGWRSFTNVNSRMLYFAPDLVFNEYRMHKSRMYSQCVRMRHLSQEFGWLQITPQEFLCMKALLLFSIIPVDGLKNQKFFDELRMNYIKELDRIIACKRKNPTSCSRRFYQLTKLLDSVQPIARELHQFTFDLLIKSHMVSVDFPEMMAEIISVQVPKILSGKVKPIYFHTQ
Chain of rat Gamma-Aminobutyric Acid Type A Receptor, Non-Selective (GABAR-NonSelective), Gabra1 (gene 29705) (P62813 whole entry, looked up): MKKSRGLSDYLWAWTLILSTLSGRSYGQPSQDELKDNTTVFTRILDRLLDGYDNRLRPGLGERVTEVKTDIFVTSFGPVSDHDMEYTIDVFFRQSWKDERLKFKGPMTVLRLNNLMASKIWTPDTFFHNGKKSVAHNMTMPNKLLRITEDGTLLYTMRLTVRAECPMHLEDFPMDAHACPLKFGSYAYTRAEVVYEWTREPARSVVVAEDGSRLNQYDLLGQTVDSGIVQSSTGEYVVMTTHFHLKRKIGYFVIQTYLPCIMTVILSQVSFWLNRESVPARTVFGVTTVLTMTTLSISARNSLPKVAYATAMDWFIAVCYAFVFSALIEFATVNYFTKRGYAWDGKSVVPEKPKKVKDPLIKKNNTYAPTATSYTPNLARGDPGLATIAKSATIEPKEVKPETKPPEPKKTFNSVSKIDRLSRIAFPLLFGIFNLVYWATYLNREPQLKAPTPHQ
Chain of human Peripheral-type Benzodiazepine Receptor (PBR), TSPO (gene 706) (P30536 whole entry, looked up): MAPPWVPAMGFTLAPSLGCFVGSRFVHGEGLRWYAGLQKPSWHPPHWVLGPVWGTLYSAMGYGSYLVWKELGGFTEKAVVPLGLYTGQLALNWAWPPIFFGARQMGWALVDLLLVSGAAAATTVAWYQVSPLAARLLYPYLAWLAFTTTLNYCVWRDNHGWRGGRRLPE
Chain of rat Thyrotropin Releasing Hormone Receptor (TRH), Trhr (gene 25570) (Q01717 whole entry, looked up): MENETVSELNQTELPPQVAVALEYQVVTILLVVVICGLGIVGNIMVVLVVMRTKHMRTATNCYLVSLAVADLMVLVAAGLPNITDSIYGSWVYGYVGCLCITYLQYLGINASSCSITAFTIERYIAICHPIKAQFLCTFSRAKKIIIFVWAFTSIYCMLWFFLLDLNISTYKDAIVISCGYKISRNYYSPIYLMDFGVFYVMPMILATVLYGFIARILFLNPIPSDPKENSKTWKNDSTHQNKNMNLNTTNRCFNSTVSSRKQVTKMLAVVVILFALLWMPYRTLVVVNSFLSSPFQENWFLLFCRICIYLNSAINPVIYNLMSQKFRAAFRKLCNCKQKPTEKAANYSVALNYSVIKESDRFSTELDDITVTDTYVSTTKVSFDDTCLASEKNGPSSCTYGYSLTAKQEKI

The target of the first experiment is Sodium channel protein type 1 subunit alpha (Rattus norvegicus) (UniProt P04774). The experiment can be described thus: NVS_IC_rNaCh_site2: NovaScreen (NVS) Ion Channel Assay for rat Sodium Channel, Site 2 (NaCh) (AID 2283322).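 Note: hit means loss of radioligand binding signal relative to DMSO so AC50 marks displacement.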 On the procedure: (§1) NVS_IC_rNaCh_site2 is a biochemical, single-readout assay that uses extracted gene-proteins from Rat forebrain membranes in a tissue-based cell-free assay. Measurements were taken 1 hour after chemical dosing in a 48-well plate.NVS_IC_rNaCh_site2 is one of one assay component(s) measured or calculated from the NVS_IC_rNaCh_site2 assay. It is designed to make measurements of radioligand binding, a form of binding reporter, as detected with scintillation counting signals by Filter-based radiodetection technology.Data from the assay component NVS_IC_rNaCh_site2 was analyzed into 1 assay endpoint. This assay endpoint, NVS_IC_rNaCh_site2, was analyzed in the positive analysis fitting direction relative to DMSO as the negative control and baseline of activity. Using a type of binding reporter, loss-of-signal activity can be used to understand changes in the binding as they relate to the gene Scn1a. Furthermore, this assay endpoint can be referred to as a primary readout, because the performed assay has only produced 1 assay endpoint. To generalize the intended target to other relatable targets, this assay endpoint is annotated to the ion channel intended target family, where the subfamily is sodium channel.
Binding assays used specific radioligands (tritiated, iodinated) with non-radioactive competitive displacement ligands in agonist or antagonist protocols (as indicated) and various reference compounds and inhibitors to titrate specific binding to receptors and transporters. Most enzyme assays (CYPs, kinases, phosphatases, proteases, HDACs) used recombinant protein and specific substrates (fluorescence mostly, some colorimetric and radioactive) and inhibitors, followed by a biochemical separation of substrate and product. All assays for the biochemical HTS were initially run in duplicate at a single concentration (10 uM for CYP450 assays and 25 uM for all others). […] Each assay was run with positive and negative controls, and concurrent controls on every plate. The follow-up (secondary) screen tested active chemical-pairs in concentration series, as well as a few additional assays not tested in the primary screen, some selected negative inactives, and several cases re-run in the concentration series for confirmatory purposes.
As to `CCCCOCCOP(=O)(OCCOCCCC)OCCOCCCC`, the outcome was inactive.
Turning to `CC(C)(C)c1ccccc1OP(=O)(Oc1ccccc1)Oc1ccccc1`, the result was inactive.
On the same count and under the same terms, the value for `Cc1cc(C)c(C(=O)P(=O)(c2ccccc2)c2ccccc2)c(C)c1` was “inactive”; that for `CCOP(=S)(OCC)SCS(=O)(=O)CC` was “inactive”.
In the case of `CCC(C)(C)c1ccc(O)cc1`, the AC50 was 41.5 µM (active).
`CSC(C)(C)C=NO`: the compound was called inactive.
Turning to `Oc1ccc(I)cc1`, the AC50 was 7.01 µM (active).
Still for that read-out and setting: the value for `N#Cc1ccc(O)cc1` was 41.3 µM (active).

Another experiment deals with rat Gamma-Aminobutyric Acid Type A Receptor, Non-Selective (GABAR-NonSelective), Gabra1 (gene 29705) (UniProt P62813). The experiment can be described thus: NVS_LGIC_rGABAR_NonSelective: NovaScreen (NVS) Ligand-Gated Ion Channel Assay for rat Gamma-Aminobutyric Acid Type A Receptor, Non-Selective (GABAR-NonSelective) (AID 2283326). On the procedure:
as §1, with “NVS_LGIC_rGABAR_NonSelective” for “NVS_IC_rNaCh_site2”, “whole brain” for “forebrain membranes”, “plate.NVS_LGIC_rGABAR_NonSelective” for “plate.NVS_IC_rNaCh_site2”, “NVS_LGIC_rGABAR_NonSelective,” for “NVS_IC_rNaCh_site2,”, “Gabra1.” for “Scn1a.”, “ligand-gated ion” for “sodium”
Binding assays used specific radioligands (tritiated, iodinated) with non-radioactive competitive displacement ligands in agonist or antagonist protocols (as indicated) and various reference compounds and inhibitors to titrate specific binding to receptors and transporters. Most enzyme assays (CYPs, kinases, phosphatases, proteases, HDACs) used recombinant protein and specific substrates (fluorescence mostly, some colorimetric and radioactive) and inhibitors, followed by a biochemical separation of substrate and product. All assays for the biochemical HTS were initially run in duplicate at a single concentration (10 uM for CYP450 assays and 25 uM for all others). […]
In the case of `CCOS(=O)(=O)OCC`, the compound was classed as inactive.
As for `c1cc2c3c(cccc3c1)CC2`, the concentration at half-maximal activity (AC50) is 1.7 µM (active).
In the case of `CCC1(c2ccccc2)C(=O)N=C(O)NC1=O` (stereo unspecified), the compound was called inactive.

Another experiment concerns the target rat Thyrotropin Releasing Hormone Receptor (TRH), Trhr (gene 25570) (UniProt Q01717). The experiment can be described thus: NVS_GPCR_rTRH: NovaScreen (NVS) G Protein-Coupled Receptor Assay for rat Thyrotropin Releasing Hormone Receptor (TRH) (AID 2283329).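 Note: hit means lower bound tracer signal versus DMSO baseline.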 In short, it runs like this: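 Competitive radioligand binding on rat forebrain membrane preparations, with filtration and scintillation readout after 4 h. Primary testing in duplicate at 25 uM; actives confirmed in concentration-response. DMSO defined baseline.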
As to `CC(C)(C)N(NC(=O)c1ccc(Cl)cc1)C(=O)c1ccccc1`, the result was inactive.
Still for that read-out and setting: the value for `COC(N)=O` was “inactive”; that for `FC(F)(F)c1ccc(Cl)cc1` was “inactive”; that for `CCCCC(CC)COP(=O)(Oc1ccccc1)Oc1ccccc1` (stereo unspecified) was “inactive”.
On the same count and under the same terms, under `c1ccc2c(c1)sc1ccccc12` stands “inactive”; under `O=C(CBr)OCc1ccccc1`, “inactive”; under `O=S1(=O)OCC2C(CO1)C1(Cl)C(Cl)=C(Cl)C2(Cl)C1(Cl)Cl` (stereo unspecified), “inactive”.
Turning to `CCCCCCCc1ccc(O)cc1`, the outcome was inactive.

Another experiment concerns the target human Peripheral-type Benzodiazepine Receptor (PBR), TSPO (gene 706) (UniProt P30536). Description: NVS_MP_hPBR: NovaScreen (NVS) Membrane Protein Assay for human Peripheral-type Benzodiazepine Receptor (PBR) (AID 2283331).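 Note: hits reduce radioligand binding relative to DMSO baseline.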 A digest of the protocol: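 Human colonic cell membranes were incubated with test chemical for 1 hour; radioligand binding was measured by filter-based scintillation counting. Primary screen ran in duplicate at 25 uM, with actives followed in concentration series; loss of signal versus DMSO baseline.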
Turning to `CCCCOCCOP(=O)(OCCOCCCC)OCCOCCCC`, the AC50 was 7.98 µM (active) and 6.27 µM (active).
The same measure, in the same setting: under `CCOP(=S)(NC(C)C)Oc1ccccc1C(=O)OC(C)C` (stereo unspecified) stands 9.3 µM (active); under `CCOP(=S)(OCC)SCn1nnc2ccccc2c1=O`, 11.2 µM (active); under `CCCCC(CC)COP(=O)(Oc1ccccc1)Oc1ccccc1` (stereo unspecified), 10.9 µM (active).
As to `CC(C)(C)c1ccccc1OP(=O)(Oc1ccccc1)Oc1ccccc1`, the AC50 was 1.16 µM (active).
On the same count and under the same terms, the value for `Cc1cc(C)c(C(=O)P(=O)(c2ccccc2)c2ccccc2)c(C)c1` was 3.55 µM (active); that for `O=P(OCC(Br)CBr)(OCC(Br)CBr)OCC(Br)CBr` (stereo unspecified) was 1.25 µM (active) and 139 nM (active).
Consider `CC(C)(C)c1ccc(O)cc1`, for which the compound was classed as inactive.
As for `CCOP(=S)(OCC)SCS(=O)(=O)CC`, the concentration at half-maximal activity (AC50) is 25 µM (active).
As for `CCC(C)(C)c1ccc(O)cc1`, the compound was classed as inactive.
Turning to `Oc1ccc(I)cc1`, the outcome was inactive.
For the compound `N#Cc1c(-c2ccc(Cl)cc2)[nH]c(C(F)(F)F)c1Br`, the AC50 was 0.122 µM (active).

The next experiment deals with rat Peripheral-type Benzodiazepine Receptor (PBR), Tspo (gene 24230) (UniProt P16257). The experiment can be described thus: NVS_MP_rPBR: NovaScreen (NVS) Membrane Protein Assay for rat Peripheral-type Benzodiazepine Receptor (PBR) (AID 2283335). In short, it runs like this: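 Radioligand displacement, rat kidney membrane prep, 1 h exposure, filter-based scintillation read; DMSO baseline, loss-of-signal scored. Primary screen at 25 uM in duplicate, actives followed up in concentration series.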
Chain of rat Peripheral-type Benzodiazepine Receptor (PBR), Tspo (gene 24230) (P16257 whole entry, looked up): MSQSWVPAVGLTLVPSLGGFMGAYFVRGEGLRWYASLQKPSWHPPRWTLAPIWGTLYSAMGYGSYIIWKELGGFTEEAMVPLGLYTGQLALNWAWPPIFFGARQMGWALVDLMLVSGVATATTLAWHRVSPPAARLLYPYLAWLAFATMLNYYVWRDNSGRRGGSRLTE
Turning to `c1ccc2c(c1)Nc1ccccc1S2`, the outcome was inactive.
Turning to `CCCCOCCOP(=O)(OCCOCCCC)OCCOCCCC`, the AC50 was 7.47 µM (active) and 7.45 µM (active).
On to `CCOP(=S)(NC(C)C)Oc1ccccc1C(=O)OC(C)C` (stereo unspecified), for which the call was inactive.
`CCOP(=S)(OCC)SCn1nnc2ccccc2c1=O`: the concentration at half-maximal activity (AC50) is 9.51 µM (active).
`CCCCC(CC)COP(=O)(Oc1ccccc1)Oc1ccccc1` (stereo unspecified): the half-maximal activity concentration (AC50) is 2.93 µM (active) and the compound was classed as inactive.
For the compound `Cc1cc(C)c(C(=O)P(=O)(c2ccccc2)c2ccccc2)c(C)c1`, the outcome was inactive.
Take `O=P(OCC(Br)CBr)(OCC(Br)CBr)OCC(Br)CBr` (stereo unspecified): the concentration at half-maximal activity (AC50) is 0.169 µM (active) and the call was inactive.
As for `N#Cc1c(-c2ccc(Cl)cc2)[nH]c(C(F)(F)F)c1Br`, the AC50 is 0.377 µM (active).

In the next experiment the target is bovine Estrogen Receptor (ER), ESR1 (gene 407238) (UniProt P49884). Description: NVS_NR_bER: NovaScreen (NVS) Nuclear Receptor Binding Assay for bovine Estrogen Receptor (ER) (AID 2283345).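 Note: actives lower the bound radioligand count which means they displace the ER ligand.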 In short, it runs like this: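 Displacement of a radioligand from estrogen receptor in bovine uterine membrane preparations; scintillation signal taken at 18 hours, DMSO as baseline. Single-concentration duplicates (25 uM) preceded concentration-response follow-up of actives.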
Chain of bovine Estrogen Receptor (ER), ESR1 (gene 407238) (P49884 whole entry, looked up): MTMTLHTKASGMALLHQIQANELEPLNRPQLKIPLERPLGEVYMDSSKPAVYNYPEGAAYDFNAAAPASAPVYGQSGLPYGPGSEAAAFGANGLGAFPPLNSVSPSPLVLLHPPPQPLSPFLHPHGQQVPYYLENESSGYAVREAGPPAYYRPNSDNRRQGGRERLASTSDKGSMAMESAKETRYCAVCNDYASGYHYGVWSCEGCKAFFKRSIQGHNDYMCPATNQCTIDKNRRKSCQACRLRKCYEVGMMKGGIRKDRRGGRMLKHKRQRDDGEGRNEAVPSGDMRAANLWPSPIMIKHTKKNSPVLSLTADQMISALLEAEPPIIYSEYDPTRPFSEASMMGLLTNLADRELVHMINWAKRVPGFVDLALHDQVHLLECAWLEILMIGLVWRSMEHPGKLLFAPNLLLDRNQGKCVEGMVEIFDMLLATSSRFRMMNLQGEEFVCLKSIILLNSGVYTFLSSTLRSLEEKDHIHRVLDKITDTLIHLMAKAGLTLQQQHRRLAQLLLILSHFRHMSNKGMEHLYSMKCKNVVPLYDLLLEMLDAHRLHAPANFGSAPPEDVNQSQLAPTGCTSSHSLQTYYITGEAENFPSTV
In the case of `c1ccc2c(c1)Nc1ccccc1S2`, the call was inactive.
On the same count and under the same terms, under `O=P1(N(CCCl)CCCl)NCCCO1` (stereo unspecified) stands “inactive”.
For the compound `CCCCCCCc1ccc(O)cc1`, the half-maximal activity concentration (AC50) is 0.106 µM (active) and the compound was classed as inactive.
Regarding `Nc1ccc(Cl)cc1`, the result was inactive.
On the same count and under the same terms, under `CCC(C)(C)c1ccc(O)cc1` stands “inactive”.

A further experiment concerns the target chimpanzee Androgen Receptor (AR), AR (gene 747460) (UniProt O97775). Description: NVS_NR_cAR: NovaScreen (NVS) Nuclear Receptor Binding Assay for chimpanzee Androgen Receptor (AR) (AID 2283346). In short, it runs like this: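 Cell-free radioligand displacement using receptor protein extracted from Sf9/Sf21 cells; bound radioligand measured by scintillation counting 72 hours after chemical dosing. Loss of signal versus DMSO baseline indicates binding; primary screen single-concentration in duplicate at 25 uM, actives followed in concentration series.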
Regarding `O=S1(=O)OCC2C(CO1)C1(Cl)C(Cl)=C(Cl)C2(Cl)C1(Cl)Cl` (stereo unspecified), the outcome was inactive.
Same read-out and setting: under `CCCCCCCc1ccc(O)cc1` stands “inactive”.
Turning to `O=P(OCC(Br)CBr)(OCC(Br)CBr)OCC(Br)CBr` (stereo unspecified), the AC50 is 21.8 µM (active).
Still for that read-out and setting: the value for `CCC(C)(C)c1ccc(O)cc1` was 25 µM (active).
